# Laboratory results taken from the supplement of paper PMC6555819.
# Assays:
# Assay in all cases: PBM binding z-score (relative to random genomic background probes); higher = stronger binding; sequences stand for … in GC…GCGATTGACAGCGTAGAATGAAGG
# [1] = tested on: RARb homodimer (NR concentration 270 nM)
# Procedure, shortened: (§1)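 Regression normalization was applied to scanned fluorescence from custom Agilent 4×180K protein-binding microarrays. Before scanning, arrays were incubated 1 h with ligand-free nuclear receptor dimers, and binding was detected with antibodies against each partner (one per run). Binding z-scores use the random background probes as reference.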
# [2] = tested on: RARg:RXRa (NR concentration 270 nM, RXRa partner concentration 90 nM)
# Procedure, shortened: as §1
# [3] = tested on: RARg homodimer (NR concentration 270 nM)
# Procedure, shortened: as §1
# [4] = tested on: RXRa DBDmut IVT, anti-RXR (DBD mutation: RXRa K156A/R161A, NR concentration 90 nM)
# Procedure, shortened: as §1
# [5] = tested on: RXRa homodimer (NR concentration 180 nM)
# Procedure, shortened: as §1
# [6] = tested on: THRa:RXRa (NR concentration 90 nM, RXRa partner concentration 90 nM)
# Procedure, shortened: as §1
# [7] = tested on: THRa homodimer (NR concentration 90 nM)
# Procedure, shortened: as §1
# [8] = tested on: VDR homodimer (NR concentration 270 nM)
# Procedure, shortened: as §1
Sequence,PBM binding z-score [1],PBM binding z-score [2],PBM binding z-score [3],PBM binding z-score [4],PBM binding z-score [5],PBM binding z-score [6],PBM binding z-score [7],PBM binding z-score [8]
TCTAGTTGGTCCCGGAGGTCACACACGACGGGTA,3.79,3.99,3.7,0.937,4.39,3.59,3.02,2.67
AACTCTAGGTAAGACTCAGTTCAGTGAAGAACGC,0.462,-0.177,0.0668,0.487,-0.128,0.636,0.228,1.15
ATATGTAGGTTAGCGGGTCATTCAGTTTGCGCAT,2.65,2.83,2.37,1.42,2.77,2.06,1.08,2.76
TGAATGAGGCTATAAGATCAGGGAACGTTGCAAA,-0.742,-0.102,0.256,-1.09,-0.0491,-0.134,-0.324,-0.554
ATCGAAAGGTGGTGAGGTGAGTATACAGAAAGGC,1.13,0.717,0.846,-0.654,0.748,1.8,1.23,0.366
CCGACTGGGGCATAAGGTGACCATAAGCCAGCCC,1.26,0.678,0.621,-1.25,0.516,1.7,0.792,-0.621
GGAACGAGGGCAAGTTGAGAGCAGAGTTTGATGG,1.58,1.77,2.21,2.26,0.94,1.45,0.0177,1.66
CTACCAAGGTGAACAAGATCGTTGATTACTATTC,0.653,0.951,0.995,0.225,0.874,1.66,0.798,-0.0814
ACTAGTTGGTCGGCTGAGGTCACACACAATTCGG,4.05,3.76,3.25,1.12,4.19,4.77,5.24,3.84
CCTAGTTGGTCAAGGGCACACACGCTATAGGTAC,1.78,1.41,1.99,0.232,0.726,1.09,0.605,1.09
TCTTGTATATCAATAGAGGTTAAGAAAGTGCGCT,1.38,0.864,0.687,1.05,1.58,1.72,-0.0174,0.47
AGATTGAGGTTATACGTAGATCAGGGAAGAAAGT,0.842,1.71,0.96,1.28,2.2,2.24,0.943,0.908
TCATATAGGTAAATAGGTGAAAGTCCGTAAGTTA,1.17,1.26,0.407,1.39,1.62,0.865,0.0399,0.337
CAAACTAGGTCAGAGGTCAAAGTCGAGCCAACCA,5.04,7.59,6.79,2.96,9.16,4.3,2.24,4.21
GGAACAAGGGCATTCGAGTTGATAGCATGGCGAT,1.12,1.21,1.36,2.48,0.917,3.16,-0.205,2.39
TAGCCTAGGTCATTAGGCCAGTATAGTACGCATC,2.93,3.47,3.8,1.54,2.1,2.4,0.34,0.922
TCTATTAGTTGTAGGGCAACCGACGAGTCCGTTT,0.489,0.147,0.469,1.17,0.403,0.112,0.0984,1.13
CGAACTAGGTAATCCAGGACAGTGAATACATTGA,-0.194,0.0775,0.29,0.502,-0.0168,1.85,0.946,-0.254
CCCAGCAGGCCAATCTGGGTCACTCAAGGCTTGA,2.53,1.29,1.5,-0.496,0.923,3.73,0.49,-0.172
CCGAATAGGTTATGGGGCATTCAGGCAACGGTGA,1.11,1.06,0.917,0.132,1.31,0.696,-0.0047,-0.175
CCTGCTTGGTCATGGTCAGCTAATCTACAGTATG,0.424,0.464,0.774,0.252,0.162,-0.0915,-0.506,-0.205
ATATGTAGGTTATCGGGTCAATCAGTTTGCGCAT,3.02,3.59,2.68,1.45,3.75,3.3,2.53,2.85
CCAGATAGGTGAGAAGGTAACTCAGCCTCGATTA,0.492,0.647,0.649,0.238,0.44,0.177,-0.0242,-0.157
AGACTGAGGTTACCAAAGATCAGGGAAACGCTTG,0.774,2,1.59,0.709,2.5,2.7,0.552,0.497
CGTCCAAGGTCAATGCTATGTCAGTGAAAGCATT,4,5.86,6.28,3.14,4.94,3.81,1.93,2.37
GATACAGTGTCAAGGCCAGAGTACGCGTATTGAT,1.04,0.527,1.03,0.061,0.517,0.471,-0.196,0.431
ATACCAAGGTGATCGTAAGGTCGTTGATACTAAC,2.01,2.35,0.817,0.559,1.68,3.44,3.08,2.23
CAAACTAGGTCTCGAAAGGTCAAAGTCGAATGAC,4.49,5.71,5.18,1.18,6.53,3.97,1.2,2.67
